# Test results taken from paper PMC6212833.
# In all, about 2,000 compounds were measured (“B-score”: median about -0.0024, highest 2% from about 4 on). The sample as a whole holds a higher share of the highest values than the screen did.
# Tested on: Balamuthia mandrillaris (ATCC PRA-291) trophozoites, axenic culture
# Assay: primary screen, b score
# Conditions: 20 µM
# Description: Screening of a clinically approved library of compounds, compiled by the Small Molecule Discovery Center (SMDC) at the UCSF, was completed at 20 µM in 0.2% DMSO. All 2,177 drugs in the library were stored as 10 mM stocks dissolved in 100% DMSO (Sigma-Aldrich) at −20°C. B. mandrillaris amoebae were resuspended in axenic medium and distributed into opaque 384-well plates (Corning) at a density of 3,000 amoebae per well using a BioMek NX liquid handler. Negative-control wells were treated with vehicle only (0.2% DMSO in axenic medium), and positive-control wells simulating total destruction of amoebae were seeded with amoeba lysate generated by 3 consecutive freeze-thaw cycles. Following 72 h of incubation, 30 µl of CellTiter Glo reagent (CTG; Promega) was added to each well. The luminescence was measured with a Promega GloMax-Multi+ plate reader at 2, 4, and 8 h after CTG addition. […] The B-score, representing a plate-based statistical approach for correcting row, column, and edge effects, was also calculated for each compound in the library (75).
row,Compound,B-score
1,CC(C)C[C@H](CN)CC(=O)O,1.41
2,CC(=O)O[C@H]1C[C@H](O[C@H]2[C@@H](O)C[C@H](O[C@H]3[C@@H](O)C[C@H](O[C@H]4CC[C@@]5(C)[C@H](CC[C@@H]6[C@@H]5C[C@@H](O)[C@]5(C)[C@@H](C7=CC(=O)OC7)CC[C@]65O)C4)O[C@@H]3C)O[C@@H]2C)O[C@H](C)[C@H]1O[C@@H]1O[C@H](CO)[C@@H](O)[C@H](O)[C@H]1O,0.168
3,O=C1C[C@@H]2OCC=C3CN4CC[C@]56c7ccccc7N1[C@H]5[C@H]2[C@H]3C[C@H]46,0.0173
4,CN1C[C@H](CNC(=O)OCc2ccccc2)C[C@@H]2c3cccc4c3c(cn4C)C[C@H]21,-0.657
5,[N-]=[N+]=CC(=O)OC[C@H](N)C(=O)O,4.05
